Inconclusive results are not listed. Calls of active or inactive are those of the source. Unless noted, the call rests on the fitted dose curve; in most records, active means well fitted curve in the direction sought with a large enough effect in the repeat runs; inconclusive means weak or mixed curves; inactive means no such curve, though single readings can be large; an effect the other way counts as inactive or inconclusive.
Tests used:
[1] = A CellTox Green Cytotoxicity Assay to monitor cytotoxicity in HepG2 cells - 8 hour (AID 1224890); further: nearly all actives have a fitted effect of over 45% in size
Method in brief: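 HepG2 cells, 600/well, preincubated 5 h with CellTox Green dye, then exposed to Tox21 compounds in DMSO at 37 C for up to 40 h. Dead-cell DNA fluorescence read at the indicated time point.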

[2] = qHTS assay to identify small molecule antagonists of the estrogen receptor alpha (ER-alpha) signaling pathway using the BG1 cell line in the presence of 0.1 nM 17-beta-estradiol - cell viability counter screen (AID 1259241); further: nearly all actives have a fitted effect of over 40% in size
Method in brief: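 VM7Luc4E2, 4,000 cells/well, phenol red-free medium + 10% charcoal-stripped FBS; 24 hr plating; cpd + 0.1 nM E2 final, 22 hr 37C/5% CO2; CellTiter-Fluor 30 min, fluorescence.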

[3] = qHTS assay to identify small molecule antagonists of the androgen receptor (AR) signaling pathway using the MDA cell line in the presence of 0.5 nM R1881 - cell viability counter screen (AID 1259242); further: nearly all actives have a fitted effect of over 45% in size
Method in brief: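 MDA-kb2 cells (MMTV-luciferase, AR/GR responsive) were treated with compounds plus 0.5 nM R1881 (final) for 16 hr at 37C, 0% CO2. Viability was then read in the same wells as live-cell protease fluorescence (CellTiter-Fluor, 30 min).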

[4] = target: Androgen receptor (Homo sapiens) (UniProt P10275); experiment: qHTS assay to identify small molecule antagonists of the androgen receptor (AR) signaling pathway using the MDA cell line in the presence of 0.5 nM R1881 (AID 1259243); further: nearly all actives have a fitted effect of over 50% in size
Androgen receptor (Homo sapiens), sequence (P10275 whole entry, looked up): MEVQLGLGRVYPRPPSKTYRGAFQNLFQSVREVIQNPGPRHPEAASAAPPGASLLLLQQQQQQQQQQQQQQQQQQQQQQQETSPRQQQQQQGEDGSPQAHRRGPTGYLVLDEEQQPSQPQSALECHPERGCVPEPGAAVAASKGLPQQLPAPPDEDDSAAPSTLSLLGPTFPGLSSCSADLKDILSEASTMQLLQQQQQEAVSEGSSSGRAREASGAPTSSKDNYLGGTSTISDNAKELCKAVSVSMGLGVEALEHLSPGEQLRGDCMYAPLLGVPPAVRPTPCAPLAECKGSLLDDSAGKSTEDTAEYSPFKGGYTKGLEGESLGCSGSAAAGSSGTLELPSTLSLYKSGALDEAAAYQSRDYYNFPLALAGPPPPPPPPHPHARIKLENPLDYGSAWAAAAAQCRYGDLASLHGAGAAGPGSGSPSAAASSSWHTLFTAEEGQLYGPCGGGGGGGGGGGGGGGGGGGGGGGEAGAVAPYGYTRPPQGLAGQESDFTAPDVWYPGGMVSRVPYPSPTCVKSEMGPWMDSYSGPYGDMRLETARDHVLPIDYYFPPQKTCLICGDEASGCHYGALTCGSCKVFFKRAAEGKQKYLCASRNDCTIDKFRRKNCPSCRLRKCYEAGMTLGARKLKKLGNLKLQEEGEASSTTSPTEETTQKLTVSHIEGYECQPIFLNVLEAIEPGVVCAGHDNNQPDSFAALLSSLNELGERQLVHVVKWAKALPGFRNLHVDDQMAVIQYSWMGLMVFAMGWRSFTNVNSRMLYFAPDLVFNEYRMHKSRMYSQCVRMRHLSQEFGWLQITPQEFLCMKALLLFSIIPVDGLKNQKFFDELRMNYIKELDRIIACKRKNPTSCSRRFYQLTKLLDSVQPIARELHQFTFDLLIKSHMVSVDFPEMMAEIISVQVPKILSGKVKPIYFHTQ
Method in brief: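 MDA-kb2 cells (MMTV-luciferase, responsive to AR and GR) at 3,000/well, rested 5 h at 37C, 0% CO2, then given compounds plus 0.5 nM R1881 (final) for 16 hr. Luciferase read with ONE-Glo after 30 min at room temperature.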

[5] = target: Estrogen receptor (Homo sapiens) (UniProt P03372); experiment: qHTS assay to identify small molecule antagonists of the estrogen receptor alpha (ER-alpha) signaling pathway using the BG1 cell line in the presence of 0.1 nM 17-beta-estradiol (AID 1259244); further: nearly all actives have a fitted effect of over 50% in size
Estrogen receptor (Homo sapiens), sequence (P03372 whole entry, looked up): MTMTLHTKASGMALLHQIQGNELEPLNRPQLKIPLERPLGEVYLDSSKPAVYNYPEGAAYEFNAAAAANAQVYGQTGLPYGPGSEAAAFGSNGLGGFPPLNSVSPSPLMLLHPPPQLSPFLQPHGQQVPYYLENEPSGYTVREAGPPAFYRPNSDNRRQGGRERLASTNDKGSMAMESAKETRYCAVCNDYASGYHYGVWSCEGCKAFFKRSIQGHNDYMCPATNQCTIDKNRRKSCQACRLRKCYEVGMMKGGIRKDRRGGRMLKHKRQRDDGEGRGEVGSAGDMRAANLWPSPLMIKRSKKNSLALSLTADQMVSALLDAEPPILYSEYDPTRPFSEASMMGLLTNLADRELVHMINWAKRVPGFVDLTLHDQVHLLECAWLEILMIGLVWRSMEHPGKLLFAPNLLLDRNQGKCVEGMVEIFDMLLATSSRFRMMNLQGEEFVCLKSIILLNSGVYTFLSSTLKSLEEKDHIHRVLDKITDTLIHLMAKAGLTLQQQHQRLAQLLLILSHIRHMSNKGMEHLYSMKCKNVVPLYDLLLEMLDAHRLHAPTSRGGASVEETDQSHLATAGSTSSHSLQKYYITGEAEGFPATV
Method in brief: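 VM7Luc4E2 cells (endogenous full-length ER-alpha, 4×ERE-luciferase), kept 5 days in phenol red-free, charcoal-stripped FBS medium; 4,000 cells/well. Compounds added with 0.1 nM (final) 17beta-estradiol, 22 hr at 37C; luminescence read with ONE-Glo after 30 min.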

[6] = qHTS assay to identify small molecule HDAC inhibitors (AID 1259364); further: top concentration of the series differs between compounds; nearly all actives have a fitted effect of over 45% in size
Method in brief: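 Wild-type HCT-116 cells, plated overnight at 37 C, exposed to compounds 2 hr at 37 C; luminogenic HDAC-Glo substrate then added 30 min at room temperature. Luminescence reports relative endogenous class I/II HDAC activity.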

[7] = qHTS assay to identify small molecule HDAC inhibitors - cell viability counter screen (AID 1259365); further: series mostly up to about 92 µM; nearly all actives have a fitted effect of over 50% in size
Method in brief: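 Luminescence from CellTiter-Glo, developed 30min at room temperature, reports viability of wild-type HCT-116 cells treated 2hr with compounds at 37 C and 5% CO2 after overnight plating.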

[8] = qHTS assay to identify small molecule agonists of the sonic hedgehog signaling (Shh) pathway - cell viability counter screen (AID 1259366); further: nearly all actives have a fitted effect of over 50% in size
Method in brief: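 Cytotoxicity counter screen run in the same wells as the Shh reporter assay. NIH/3T3 cells carrying a Gli1 response element–driven luciferase were treated with DMSO-dissolved compounds for 24hr, and live-cell protease activity was measured with CellTiter-Fluor.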

[9] = qHTS assay to identify small molecule antagonists of the sonic hedgehog signaling (Shh) pathway - cell viability counter screen (AID 1259367); further: nearly all actives have a fitted effect of over 55% in size
Method in brief: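 After a 4 hr settling period, 3T3 Gli1-Luc cells were treated with DMSO-dissolved chemicals and conditioned medium, kept 24 hr at 37C in 5% CO2, and assayed for viability by CellTiter-Fluor fluorescence following 1 hr reagent incubation.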

[10] = qHTS assay to identify small molecule agonists of the sonic hedgehog signaling (Shh) pathway (AID 1259368; calls by dose curve;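 further: NIH/3T3-derived 3T3Gli1-Luc cells carrying a stable Gli1-driven firefly luciferase reporter; series mostly up to about 92 µM; nearly all actives have a fitted effect of over 15% in size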)
Method in brief: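 NIH/3T3-derived 3T3Gli1-Luc cells with stably integrated Gli1-driven firefly luciferase, 2,000 cells/well, compounds added after 4 hr. Incubated 24 hr at 37C, 5% CO2; luminescence read after 30 min with luciferase reagent at room temperature.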

[11] = qHTS assay to identify small molecule agonists of the androgen receptor (AR) signaling pathway in the presence of an antagonist - cell viability counter screen (AID 1259379);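 further: MDA-kb2 human breast cancer cells carrying an MMTV luciferase reporter; series mostly up to about 92 µM; nearly all actives have a fitted effect of over 25% in size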
Method in brief: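 MDA-kb2 cells (MMTV-luciferase, AR/GR), 3,000/well, 5 h attachment, then 3.0 µM nilutamide (final) and compounds at 15 concentrations. Viability by CellTiter-Fluor fluorescence after 16 h at 37 °C, 0% CO2, in the reporter wells.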

[12] = qHTS assay to identify small molecule agonists of the estrogen receptor beta (ER-beta) signaling pathway - cell viability counter screen (AID 1259380); further: nearly all actives have a fitted effect of over 30% in size
Method in brief: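 ER-beta-UAS-bla HEK293T cells in medium with 2% charcoal-stripped FBS, pre-incubated 6 hr, then treated 16 hr at 37C. Cytotoxicity read in the same wells by CellTiter-Glo luminescence after 30 min at room temperature.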

[13] = target: Androgen receptor (Homo sapiens) (UniProt P10275); experiment: qHTS assay to identify small molecule agonists of the androgen receptor (AR) signaling pathway in the presence of an antagonist (AID 1259381; calls by dose curve; further: nearly all actives have a fitted effect of over 15% in size; further: potency means the concentration at half of the fitted maximal effect)
Method in brief: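 MDA-kb2 cells carrying MMTV-luciferase (AR/GR responsive), 3,000 cells/well, co-treated with 3.0 uM nilutamide final. Compounds at 15 concentrations, 16 hr at 37C without CO2. Luciferase luminescence read after 30 min with ONE-Glo.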

[14] = qHTS assay to identify small molecule antagonists of the estrogen receptor beta (ER-beta) signaling pathway - cell viability counter screen (AID 1259382); further: series mostly up to about 92 µM; nearly all actives have a fitted effect of over 55% in size
Method in brief: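 ER-beta-UAS-bla HEK293T cells in 2% charcoal-stripped FBS medium, treated with compound plus 1 nM 17-beta-estradiol for 16 h at 37C. Viability read by CellTiter-Glo luminescence after 30 min at room temperature in the same wells.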

[15] = target: Estrogen receptor (Homo sapiens) (UniProt P03372); experiment: qHTS assay to identify small molecule agonists of the estrogen receptor alpha (ER-alpha) signaling pathway in the presence of an antagonist (AID 1259383; calls by dose curve; further: top concentration of the series differs between compounds; nearly all actives have a fitted effect of over 15% in size)
Method in brief: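 VM7Luc4E2 cells express endogenous full-length ER-alpha with an ERE-luciferase reporter and were hormone-deprived for 5 days. Compounds at 15 concentrations were added with 10.0nM ICI-182,780 for 22hr at 37C. Luminescence was read with ONE-Glo.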

[16] = qHTS assay to identify small molecule agonists or antagonists of the thyroid stimulating hormone receptor (TSHR) signaling pathway - wild type cell line counter screen (AID 1259384; calls by dose curve)
Method in brief: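 Wild-type HEK293 cells were plated 18 h at 37 C/5% CO2, pin-dosed with compound plus Ro20-1724 medium, held 30 min at room temperature, then given cAMP-d2 and anti-cAMP-cryptate; fluorescence was read after 1 h. Fifteen concentrations, triplicate.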

[17] = qHTS assay to identify small molecule antagonists of the sonic hedgehog signaling (Shh) pathway (AID 1259369; calls by dose curve; further: nearly all actives have a fitted effect of over 45% in size)
Method in brief: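 NIH/3T3-derived Gli1-Luc reporter cells plated 4 h, dosed with compound, then stimulated with conditioned medium for 24 h at 37 C. Firefly luciferase luminescence read after 30 min with detection reagent at room temperature.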

[18] = target: Estrogen receptor beta (Homo sapiens) (UniProt Q92731); experiment: qHTS assay to identify small molecule agonists of the estrogen receptor beta (ER-beta) signaling pathway (AID 1259377; active means well fitted activation curve with a large enough effect in the signal ratio in the repeat runs, not every such curve was filed as active; the % refers to the signal ratio)
Estrogen receptor beta (Homo sapiens), sequence (Q92731 whole entry, looked up): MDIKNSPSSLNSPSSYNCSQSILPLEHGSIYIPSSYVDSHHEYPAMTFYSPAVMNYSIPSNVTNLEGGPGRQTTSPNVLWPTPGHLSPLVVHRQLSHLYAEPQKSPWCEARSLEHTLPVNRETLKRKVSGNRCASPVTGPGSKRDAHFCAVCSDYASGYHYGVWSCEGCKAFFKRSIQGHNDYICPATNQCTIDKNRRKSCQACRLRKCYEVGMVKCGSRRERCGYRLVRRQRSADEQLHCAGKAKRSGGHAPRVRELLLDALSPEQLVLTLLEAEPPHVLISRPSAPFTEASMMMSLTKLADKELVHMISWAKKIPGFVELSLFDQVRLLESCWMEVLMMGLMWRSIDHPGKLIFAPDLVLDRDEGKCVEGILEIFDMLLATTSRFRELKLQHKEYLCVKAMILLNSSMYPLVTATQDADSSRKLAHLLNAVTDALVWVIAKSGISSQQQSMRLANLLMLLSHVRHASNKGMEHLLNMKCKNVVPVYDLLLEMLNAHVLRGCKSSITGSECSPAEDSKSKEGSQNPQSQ
Method in brief: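 HEK293T ER-beta-UAS-bla; 2% charcoal-stripped FBS; cells pre-incubated 6 hr, compound 16 hr, 37C/5% CO2; LiveBLAzer B/G FRET substrate 2 h RT; fluorescence intensity read.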

[19] = target: Estrogen receptor beta (Homo sapiens) (UniProt Q92731); experiment: qHTS assay to identify small molecule antagonists of the estrogen receptor beta (ER-beta) signaling pathway (AID 1259378; active means well fitted inhibition curve with a large enough effect in the signal ratio in the repeat runs, not every such curve was filed as active; the % refers to the signal ratio)
Method in brief: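 ER-beta-UAS-bla HEK293T (GripTite) cells in 2% charcoal-stripped FBS medium were preincubated 6 hr at 37C, dosed with compound, then stimulated with 1 nM E2 (final) for 16 hr; beta-lactamase reporter read by B/G FRET fluorescence after 2 hr substrate loading.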

[20] = qHTS assay to identify small molecule phospholipidosis (PLD) inducers (AID 1259344; active means well fitted curve in the direction sought with a large enough effect; an effect the other way counts as inactive or inconclusive)
Method in brief: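 HepG2 cells grown on collagen I take up LipidTOX Red while exposed to compound for 24 h; after fixation they are imaged at 20x and pit metrics are extracted.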
On the % scale 0 is the no-effect control and ±100 the full control effect.

Cc1c(F)cc2c(=O)c(C(=O)O)cn3c2c1CCC3C (stereo not drawn)
inactive: Potency [1] | outcome [2] | outcome [3] | Potency [4] | outcome [5] | Potency [6] | outcome [7] | Potency [8] | outcome [9] | Potency [10] | Potency [11] | Potency [12] | Potency [13] | Potency [14] | Potency [15] | outcome [16]

CCCCCCOC(=O)CC(CC(=O)OCCCCCC)(OC(=O)CCC)C(=O)OCCCCCC
inactive: Potency [1] | outcome [2] | outcome [3] | Potency [4] | outcome [5] | Potency [6] | outcome [7] | Potency [8] | outcome [9] | Potency [10] | Potency [17] | outcome [18] | Potency [19] | Potency [11] | Potency [12] | Potency [13] | Potency [14] | Potency [15] | outcome [16]

C1CCCCCCCCCCC1
inactive: cytotoxicity increase [1] -1.99% [at 15.8 µM] | activity change, negative = cytotoxicity [2] -5.47% [at 19 µM] | viability change, negative = cytotoxic [3] 10.4% [at 19 µM] | Potency [4] | activity change, negative = inhibition [5] -1.81% [at 19 µM] | activity change, negative = inhibition [6] 3.38% [at 19 µM] | activity change, negative = cytotoxicity [7] -1.94% [at 19 µM] | viability change, negative = cytotoxic [8] 0.953% [at 19 µM] | viability change, negative = cytotoxic [9] -0.0913% [at 19 µM] | activity change [10] -0.649% [at 18.9 µM, active compounds read high] | activation [18] -0.402% [at 19 µM] | activity, negative = inhibition [19] 0.969% [at 19 µM] | activity change, negative = cytotoxicity [11] -1.18% [at 19 µM] | activity change, negative = cytotoxicity [12] -0.0692% [at 19 µM] | Potency [13] | activity change, negative = cytotoxicity [14] 1.11% [at 19 µM] | activation [15] -2.76% [at 19 µM] | cAMP activity change [16] -4.57% [at 18.9 µM]

C#CC(O)C(CC)CCCC (stereo not drawn)
inactive: Potency [1] | outcome [2] | outcome [3] | Potency [4] | Potency [6] | outcome [7] | Potency [8] | outcome [9] | Potency [10] | outcome [18] | Potency [19] | Potency [11] | Potency [12] | Potency [13] | Potency [14] | outcome [16]

CCCC(=O)O[C@]1(C(=O)CCl)[C@@H](C)C[C@H]2[C@@H]3CCC4=CC(=O)C=C[C@]4(C)[C@@]3(F)C(=O)C[C@@]21C
inactive: Potency [1] | outcome [2] | outcome [3] | Potency [4] | outcome [5] | Potency [20] | Potency [6] | outcome [7] | Potency [8] | outcome [9] | Potency [10] | Potency [17] | Potency [11] | Potency [12] | Potency [14] | Potency [15] | outcome [16]
active: Potency [13] 4.7 nM

CCN1CCN(c2cc3c(cc2F)c(=O)c(C(=O)O)cn3C2CC2)CC1
inactive: Potency [1] | outcome [2] | outcome [3] | Potency [4] | Potency [20] | Potency [6] | outcome [7] | Potency [8] | outcome [9] | Potency [10] | outcome [18] | Potency [11] | Potency [12] | Potency [13] | Potency [14] | outcome [16]

— PubChem BioAssay (Tox21)
